PubChem BioAssay (NCI)
This is part of a sample that, as a whole, favours compounds with a hit. Of some 79,000 tested, about 15% had one in any assay. Active and inactive are the calls of the source. Rule as the data show it: active = growth inhibition above about 70%; inactive = the rest.

How the values were obtained:
[1] = NCI Yeast Anticancer Drug Screen. Data for the rad52 strain (AID 147);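 also: 0% = growth of vehicle-treated control cultures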; conditions: S. cerevisiae rad52 mutant growth inhibition, active compounds read high
Summary of the method: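 The repair-mutant yeast strain was incubated with compounds, then growth was read and inhibition derived relative to vehicle.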

[2] = NCI Yeast Anticancer Drug Screen. Data for the wt1 strain (AID 149);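 also: 0% = growth of vehicle-treated wt1 cultures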; conditions: S. cerevisiae wt1 strain (SPY 50644) growth inhibition, active compounds read high
Summary of the method: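 Using yeast strain wt1, compound-induced growth inhibition was determined against vehicle-treated cultures.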

[3] = NCI Yeast Anticancer Drug Screen. Data for the rad50EPP+ strain (AID 151);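 also: 0% = growth of vehicle-treated control cultures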; conditions: S. cerevisiae rad50 mutant strain, active compounds read high
Summary of the method: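 Vehicle-normalised growth inhibition; rad50EPP+ yeast strain, altered in DNA damage repair, compound-treated.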

[4] = NCI Yeast Anticancer Drug Screen. Data for the mgt1 strain (AID 153); conditions: S. cerevisiae mgt1 mutant growth inhibition, active compounds read high
Summary of the method: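 Vehicle-normalized growth inhibition is determined in mgt1 yeast, a strain selected for a defined alteration in DNA repair or cell cycle control.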

[5] = NCI Yeast Anticancer Drug Screen. Data for the rad50 strain (AID 155);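 also: 0% = growth of vehicle-only cultures of the same strain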; conditions: S. cerevisiae rad50 strain growth inhibition, active compounds read high
Summary of the method: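 Relative growth inhibition (compound vs vehicle) was measured in yeast with a defined repair-gene alteration.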

[6] = NCI Yeast Anticancer Drug Screen. Data for the mec2-1 strain (AID 157); conditions: S. cerevisiae mec2-1 strain, active compounds read high
Summary of the method: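 Mutant yeast (mec2-1) grown with compound; growth inhibition relative to vehicle control reported.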

[7] = NCI Yeast Anticancer Drug Screen. Data for the rad14 strain (AID 159);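 also: 0% = growth of vehicle-treated control cultures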; conditions: S. cerevisiae rad14 strain growth inhibition, active compounds read high
Summary of the method: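 Screen for anticancer potential: a yeast strain altered in DNA damage repair is grown with compound, and reduced growth is quantified against vehicle controls.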

[8] = NCI Yeast Anticancer Drug Screen. Data for the sgs1 mgt1 strain (AID 161);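 also: 0% = growth of cultures given vehicle only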; conditions: S. cerevisiae sgs1 mgt1 strain, active compounds read high
Summary of the method: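 Growth of a repair-deficient yeast mutant was monitored after compound treatment and expressed as inhibition relative to vehicle-treated cultures.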

[9] = NCI Yeast Anticancer Drug Screen. Data for the CLN2oe strain (AID 163);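 also: 0% = growth of vehicle-only control cultures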; conditions: S. cerevisiae CLN2oe strain, active compounds read high
Summary of the method: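 Compounds are applied to yeast harbouring a defined cell-cycle control change; reduced growth compared with vehicle-treated controls gives the value.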

[10] = NCI Yeast Anticancer Drug Screen. Data for the cln2 rad14 strain (AID 165);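 also: 0% = growth equal to vehicle treated cultures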; conditions: S. cerevisiae cln2 rad14 strain, active compounds read high
Summary of the method: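 Readout is yeast growth inhibition versus vehicle-treated controls, using a strain with cln2 and rad14 alterations exposed to compound.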

[11] = NCI Yeast Anticancer Drug Screen. Data for the bub3 strain (AID 167); conditions: S. cerevisiae bub3 mutant strain, active compounds read high
Summary of the method: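 Screening used yeast with an engineered genetic alteration affecting cell cycle control. Compound-exposed cultures were compared with vehicle cultures, and reduced growth was taken as inhibition.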

[12] = NCI Yeast Anticancer Drug Screen. Data for the wt2 strain (AID 169);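 also: 0% = growth of vehicle-treated yeast cultures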; conditions: S. cerevisiae wt2 strain growth inhibition, active compounds read high
Summary of the method: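 Against vehicle-treated controls, the growth of yeast exposed to each compound was compared, and the inhibition was recorded.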

[13] = NCI Yeast Anticancer Drug Screen. Data for the mlh1 strain (AID 171);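 also: 0% = growth of vehicle-treated control cultures of the same strain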; conditions: S. cerevisiae mlh1 strain growth inhibition, active compounds read high
Summary of the method: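 Measured: yeast growth. Reference: vehicle-treated controls. Organism: strain with a defined alteration affecting DNA damage repair or cell cycle control, treated with compound.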

[14] = NCI Yeast Anticancer Drug Screen. Data for the sgs1 strain (AID 173);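 also: 0% = growth of vehicle-only control cultures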; conditions: S. cerevisiae sgs1 mutant, active compounds read high
Summary of the method: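 Each compound was added to cultures of the altered yeast strain. Growth was recorded, and inhibition was derived by comparison with vehicle controls.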

[15] = NCI Yeast Anticancer Drug Screen. Data for the mlh1 rad18 strain (AID 175); conditions: S. cerevisiae mlh1 rad18 strain growth inhibition, active compounds read high
Summary of the method: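 Genetically defined yeast (DNA repair-deficient) exposed to compounds; growth inhibition determined relative to vehicle.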

[16] = NCI Yeast Anticancer Drug Screen. Data for the rad18 strain (AID 177); conditions: S. cerevisiae rad18 mutant growth inhibition, active compounds read high
Summary of the method: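 Vehicle-treated cultures served as the baseline for scoring compound-induced growth inhibition in DNA-repair-mutant yeast.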

[17] = at 5.0 µM (retest, dose inferred, filed as 0.5)
[18] = at 50.0 µM (retest, dose inferred, filed as 5.0)

Measured: growth inhibition

O=[N+]([O-])c1cc([As](Br)c2ccc(O)c([N+](=O)[O-])c2)ccc1O
inactive: [1]; at 1.2 µM 15% | [1]; at 3.7 µM 57% | [2]; at 1.2 µM 10% | [3]; at 1.2 µM 0% | [3]; at 3.7 µM 3% | [3]; at 11.0 µM 26% | [4]; at 1.2 µM 28% | [5]; at 1.2 µM 28% | [6]; at 1.2 µM 60% | [7]; at 1.2 µM 31% | [7]; at 3.7 µM 69% | [9]; at 1.2 µM 16% | [9]; at 3.7 µM 22% | [12]; at 1.2 µM 12% | [13]; at 1.2 µM 31% | [14]; at 1.2 µM 33% | [16]; at 1.2 µM 26%
active: [1]; at 11.0 µM 99% | [1]; at 33.0 µM 99% | [1]; at 100.0 µM 98% | [2]; at 3.7 µM 70% | [2]; at 11.0 µM 99% | [2]; at 33.0 µM 98% | [2]; at 100.0 µM 98% | [3]; at 33.0 µM 74% | [3]; at 100.0 µM 99% | [4]; at 3.7 µM 88% | [4]; at 11.0 µM 100% | [4]; at 33.0 µM 99% | [4]; at 100.0 µM 99% | [5]; at 3.7 µM 89% | [5]; [17] 99% | [5]; at 11.0 µM 99% | [5]; at 33.0 µM 99% | [5]; [18] 99% | [5]; at 50.0 µM 99.5% | [5]; at 100.0 µM 98% | [6]; at 3.7 µM 93% | [6]; [17] 99% | [6]; at 11.0 µM 99% | [6]; at 33.0 µM 100% | [6]; [18] 99% | [6]; at 50.0 µM 99.8% | [6]; at 100.0 µM 100% | [7]; at 11.0 µM 100% | [7]; at 33.0 µM 100% | [7]; at 100.0 µM 99% | [8]; [17] 99% | [8]; [18] 99% | [8]; at 50.0 µM 99.5% | [9]; at 11.0 µM 93% | [9]; at 33.0 µM 98% | [9]; at 100.0 µM 98% | [10]; [17] 98% | [10]; [18] 99% | [10]; at 50.0 µM 99.5% | [11]; at 1.2 µM 97% | [11]; at 3.7 µM 98% | [11]; [17] 93% | [11]; at 11.0 µM 97% | [11]; at 33.0 µM 98% | [11]; [18] 99% | [11]; at 50.0 µM 99.5% | [11]; at 100.0 µM 99% | [12]; at 3.7 µM 94% | [12]; at 11.0 µM 99% | [12]; at 33.0 µM 99% | [12]; at 100.0 µM 99% | [13]; at 3.7 µM 75% | [13]; at 11.0 µM 99% | [13]; at 33.0 µM 100% | [13]; at 100.0 µM 100% | [14]; at 3.7 µM 90% | [14]; at 11.0 µM 99% | [14]; at 33.0 µM 99% | [14]; at 100.0 µM 99% | [15]; [17] 99% | [15]; [18] 99% | [15]; at 50.0 µM 99.8% | [16]; at 3.7 µM 85% | [16]; at 11.0 µM 99% | [16]; at 33.0 µM 99% | [16]; at 100.0 µM 98%
